# Results reported in publication PMC11062922 (Nature Chemical Biology, 2023).
# System: GSPT1;GSPT2
# Parameters: species or system human, MV4-11 + K-562 + COLO205 + SK-N-BE2 + OVCAR-8
# Conditions: read-out: apparent Kd; compound concentrations: 100 nM and 1000 nM (sheet 'Samples'), CATDS: 3.5728111751545999E-2; n = 1
smiles,measurement,value
CCC(CC)(CC)n1cnc2c(N)ncnc21 [SKF-97620],potency estimated from few doses,655 nM
